Screening results deposited in PubChem BioAssay by National Center for Advancing Translational Sciences (NCATS).
In the library only some 6.5% were active in any assay of this set; here they are far more common.
VACV Venus inh: inhibitors of vaccinia virus (Venus reporter) | Vaccinia virus Venus reporter expression, fluorescence | Potency, µM (doses to about 36.5 µM), actives largely listed as inhibitors | 330,000 tested, 0.46% active; calls by dose curve; tested in A549 cells; also: nearly all actives have a fitted effect of over 30% in size
Marburg entry inh: Marburg virus entry inhibition; Potency, µM (highest dose often 37.8 µM), most hits filed as inhibitors; AID 540276; 300,000 tested, 1.8% active; Marburg virus pseudotyped entry inhibition, cell reporter; calls by dose curve; tested in HEK293 cells
Vaccinia mCherry: inhibitors of vaccinia virus infection (mCherry reporter signal); 310,000 tested, 0.63% active; Potency, µM (highest dose often 36.5 µM), usual class: inhibitors; Vaccinia virus mCherry reporter infection, fluorescence; AID 720579; calls by dose curve; tested in A549 cells; also: nearly all actives have a fitted effect of over 35% in size
FMDV inh: foot and mouth disease virus antiviral activity | Potency, µM (doses to about 57.9 µM), most hits filed as inhibitors | FMDV antiviral cell-based qHTS | 410,000 tested, 1.2% active; calls by dose curve; tested in HEK293T cells; also: read-out not given here; nearly all actives have a fitted effect of over 45% in size
HCMV inh: inhibitors of human cytomegalovirus. activity change, negative = inhibition, % at 57.5 µM. 410,000 tested, 4.5% active. HFF cells, HCMV-luciferase reporter, 72 h; stronger effect = lower value; in the data active = activity change below about -60%; inconclusive = no clear call, values can overlap the other calls; inactive = above about -39%
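After 16 h attachment at 37C, HFF cells received test compound and HCMV-luciferase (1 PFU/cell); reporter luminescence read 72 h later, data normalized against buffer-only and known inhibitor Salinomycin.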
Lassa entry inh: blocks Lassa virus binding to or entry into cells | Lassa virus pseudotype entry inhibition, cell reporter | Potency, µM (doses to about 37.9 µM), most hits filed as inhibitors | 300,000 tested, 1.2% active; calls by dose curve; tested in HEK293 cells; also: nearly all actives have a fitted effect of over 50% in size
Hits are given with their value; i = inactive; ? = inconclusive; nt = no result given; + = active, no number; ! = not confirmed by another sample.

SMILES	VACV Venus inh	Marburg entry inh	Vaccinia mCherry	FMDV inh	HCMV inh	Lassa entry inh
CC(=O)c1cccc(-c2ccnc3c2CC(C(=O)NCCc2ccccc2)O3)c1 (centres undefined)	i	nt	?	i	i	nt
COc1cc(-c2ccc(C)cc2)cc2c1OCCN(C(=O)CCn1ccc(C)n1)C2	i	nt	i	i	nt	nt
CCOC(=O)[C@@H](C)N(Cc1ccc(OC)cc1)S(=O)(=O)N(Cc1ccccc1)[C@H](C(=O)OC)C(C)C	?	i	i	i	-79	nt
Cc1ccc(C(=O)Nc2ncc([N+](=O)[O-])s2)cc1	nt	nt	nt	8.9µM	-70	nt
c1ccc(C2=Nn3c(nnc3-c3cc(-c4ccccc4)n[nH]3)SC2)cc1	?	?	nt	?	i	16µM
CCc1cc(=O)n2[nH]c(C)c(-c3ccccc3OC)c2n1	i	nt	i	i	i	nt
O=C(/C=C/c1cccnc1)c1cc(F)ccc1O	nt	nt	nt	i	i	nt
Cc1ccccc1NC(=O)c1nc(S(C)(=O)=O)ncc1Cl	nt	nt	nt	?	-99	nt
C[C@H]1[C@@H](NS(=O)(=O)c2cn(C)cn2)CC[C@@]23CCCN2C(=O)CCC[C@@H]13	nt	nt	nt	nt	-102	nt
COc1cc(OC)cc(C(=O)NCC2CCN(C(=O)C(=O)c3cccs3)CC2)c1	nt	nt	nt	nt	i	nt
CCCCNc1nc(N)nc(-c2cc(Cl)ccc2O)n1	20µM	?	?	i	i	?
O=C(CCCn1c(=S)[nH]c2cc3c(cc2c1=O)OCO3)NCCc1ccc(Cl)cc1	?	nt	i	i	-74	nt
CCc1ccccc1NC(=S)N1CCN(c2ccccn2)CC1	i	i	i	?	-102	?
Cc1ccc2c(=O)n3c(nc2c1)C(Cc1ccc(O)cc1)NC(=O)c1cc2ccccc2cc1-3 (centres undefined)	?	nt	i	?	-65.5	nt
Cc1ccc(C(C)C)c(OCC(=O)Nc2c(C(=O)c3ccc(F)cc3)oc3ccccc23)c1	i	?	i	i	i	i
N#Cc1cccc(NC(=O)N2CC[C@@]3(CCCN(S(=O)(=O)c4ccccc4)C3)C2)c1	nt	nt	nt	i	nt	nt
Cc1cccc(C(=O)Nc2ccc(C(=O)OCc3cc(=O)n4nc(C5CC5)sc4n3)cc2)c1	?	nt	?	14µM	i	3.2µM
Cc1cc2c(=O)n(C)c(SCC(=O)Nc3ccccc3)nc2s1	i	i	i	i	-61	nt
Cc1cccc(-c2nc3ccccc3c(=O)n2NC(=O)c2cccnc2Cl)c1	nt	i	nt	i	-69	i
CCOC(=O)c1sc(NC(=O)CCN2CC(C)OC(C)C2)c(C(=O)OCC)c1C (centres undefined)	nt	i	nt	nt	nt	nt
Cn1nccc1C(=O)Nc1ccc(Cl)cc1	i	i	i	nt	i	i
COc1ccc(NC(=O)c2ccc(Cl)c(S(=O)(=O)N3CCc4ccccc4C3)c2)cn1	nt	?	nt	20µM	-103.6	?
CO/S(=N\S(=O)(=O)c1ccc(Cl)cc1)c1ccc([N+](=O)[O-])cc1 (centres undefined)	nt	i	nt	nt	nt	?
CC(C)N1C(=O)/C(=C\c2nc3ccccc3c(=O)n2-c2ccccc2)c2ccccc21	?	?	11µM	18µM	-95	?
COc1ccc(Cl)c(-c2cc(C(=O)Nc3ccc(C)c(NS(C)(=O)=O)c3)[nH]n2)c1	?	nt	i	?	i	nt
SMILES	VACV Venus inh	Marburg entry inh	Vaccinia mCherry	FMDV inh	HCMV inh	Lassa entry inh
O=C(Nc1ccc(N2CCCCC2)cc1)c1ccc([N+](=O)[O-])o1	i	?	?	i	-96	?
Cc1cccc(-c2nnc(SCC(=O)N3c4ccccc4CCc4ccccc43)n2C)c1	i	?	i	i	-70	i
O=C(NCc1ccccc1)C(c1ccccc1)N(Cc1cccs1)C(=O)c1cnccn1 (centres undefined)	nt	20.6µM	nt	i	i	i
C=C1C=C(C(F)F)n2ncc(C(=O)NCc3ccc(Cl)cc3)c2N1	i	nt	i	nt	nt	nt
CCOc1ccc(OCC)c(S(=O)(=O)NCCOC23CC4CC(CC(C4)C2)C3)c1	?	?	i	i	-73	?
CN(CC(=O)O)c1ccc(/C=C2\C=Cc3ccccc32)cc1	i	nt	i	nt	nt	nt
COc1cc(C(=O)N(Cc2cc3ccc(C)cc3nc2N(C)C)C2CC2)cc(OC)c1OC	i	nt	i	i	nt	nt
O=C(NCc1ccccn1)c1cc(-c2ccc(-c3ccccc3)cc2)nc2ccccc12	nt	i	nt	i	-94	nt
COc1ccc(/C=N/NC(=O)c2c(C)nc3ccc(Cl)cn23)cc1OC	nt	nt	nt	i	i	nt
O=C1CC(N(CCc2ccccc2)C(=S)Nc2ccccc2)C(=O)N1c1ccccc1 (centres undefined)	i	?	i	i	i	?
CCC(NC(=O)C1(C)CC1(Br)Br)c1ccc(C)cc1 (centres undefined)	i	i	nt	i	-72	i
Nc1ncc(-c2cccc(S(N)(=O)=O)c2)c2scc(-c3ccc(F)c(Cl)c3)c12	nt	nt	nt	nt	nt	22.3µM
Cc1ccccc1C(=O)N1CCN(c2ccc(NC(=O)CSc3ccc(Cl)cc3)cc2)CC1	?	11µM	i	?	-71	?
Cc1cccc(NC(=O)N2CCN(C(=O)c3nsc4ccccc34)CC2)c1C	i	nt	i	i	+	i
CC(=O)[C@@]1(O)CC[C@H]2[C@@H]3CCC4=CC(=O)CC[C@]4(C)[C@H]3CC[C@@]21C	i	i	i	?	i	21µM!
CCOC(=O)C1CCCCN1Cc1nc(N2CCN(C(C)=O)CC2)c2ccccc2n1 (centres undefined)	i	nt	i	i	nt	nt
O=S(=O)(NCCC1=CCCCC1)c1ccccc1Br	i	i	i	i	i	?
Cc1cc(=O)n(Cc2cccc(Cl)c2)c2c1c(C)nn2C	i	nt	i	i	i	i
Cc1c(C(=O)Nc2ccc(-n3cnnn3)cc2)oc2ccccc12	i	i	i	nt	-65.5	i
Cc1ccc(N=Nc2ccc(C)cc2NC(=O)Nc2ccccc2F)cc1	i	nt	i	i	-67.1	nt
Cc1c(C(=O)NCc2ccc3c(c2)OCO3)sc(=O)n1Cc1ccc(-c2ccccc2)cc1	i	nt	i	i	-67	nt
CCOC(=O)OC[C@H]1O[C@H](c2cc(C)cc(C)c2)C=C[C@H]1OC(=O)OCC	nt	i	nt	nt	nt	nt
CCOC(=O)/C(=N/Nc1ccc(C)cc1)S(=O)(=O)c1ccc(Cl)cc1	i	?	i	i	i	i
CC(C)(C)OC(=O)N[C@@H](Cc1ccccc1)c1nnc(S(=O)(=O)Cc2ccccc2)o1	nt	nt	nt	nt	i	nt
O=C(CN1CCSC1=O)N1CCN(S(=O)(=O)c2ccc(Cl)cc2)CC1	i	i	i	?	-60	i
SMILES	VACV Venus inh	Marburg entry inh	Vaccinia mCherry	FMDV inh	HCMV inh	Lassa entry inh
O=C1OCc2cc(-c3ccccc3F)ccc21	nt	nt	nt	nt	i	nt
O=C(C[n+]1cccc(Br)c1)c1ccc(I)cc1	i	nt	i	nt	nt	nt
O=C(C=Cc1ccc2c(c1)OCO2)C1CC1	i	nt	i	i	?	nt
N=c1ccn(Cc2cccc(Cl)c2)cc1	?	?	nt	?	-71	?
CC(OC(=O)c1ccc(S(C)(=O)=O)c([N+](=O)[O-])c1)C(=O)NC1C2CC3CC(C2)CC1C3 (centres undefined)	nt	nt	nt	32µM	-97	nt
CCCn1c(SCc2nc(-c3cc(OC)ccc3OC)no2)nnc1-c1ccc(Cl)cc1	i	i	i	?	i	i
